# Experimental data from PubChem BioAssay (NCATS).
# Unmarked numbers belong to inactive results. Results filed as inconclusive are left out. Entries that show only a call come without a potency. The source made the active and inactive calls. Unless noted, the call rests on the fitted dose curve; in most records, active means well fitted curve in the direction sought with a large enough effect; inconclusive means small, poorly fitted or top-dose-only effect, or another doubt; inactive means no such curve, though single readings can be large; an effect the other way counts as inactive or inconclusive.
# Tests used:
# [1] = target: Rap guanine nucleotide exchange factor 3 (Homo sapiens) (UniProt O95398); assay: Confirmatory qHTS for antagonist of cAMP-regulated guanine nucleotide exchange factor 3 (EPAC1) (AID 1645880); conditions: EPAC1 Rap1B-BODIPY-GDP exchange, fluorescence; activity, negative = inhibition: at 115 µM (top of the series); further: nearly all actives have a fitted effect of over 55% in size; further: potency means the concentration at half of the fitted maximal effect
# Rap guanine nucleotide exchange factor 3 (Homo sapiens), sequence (O95398 whole entry, looked up): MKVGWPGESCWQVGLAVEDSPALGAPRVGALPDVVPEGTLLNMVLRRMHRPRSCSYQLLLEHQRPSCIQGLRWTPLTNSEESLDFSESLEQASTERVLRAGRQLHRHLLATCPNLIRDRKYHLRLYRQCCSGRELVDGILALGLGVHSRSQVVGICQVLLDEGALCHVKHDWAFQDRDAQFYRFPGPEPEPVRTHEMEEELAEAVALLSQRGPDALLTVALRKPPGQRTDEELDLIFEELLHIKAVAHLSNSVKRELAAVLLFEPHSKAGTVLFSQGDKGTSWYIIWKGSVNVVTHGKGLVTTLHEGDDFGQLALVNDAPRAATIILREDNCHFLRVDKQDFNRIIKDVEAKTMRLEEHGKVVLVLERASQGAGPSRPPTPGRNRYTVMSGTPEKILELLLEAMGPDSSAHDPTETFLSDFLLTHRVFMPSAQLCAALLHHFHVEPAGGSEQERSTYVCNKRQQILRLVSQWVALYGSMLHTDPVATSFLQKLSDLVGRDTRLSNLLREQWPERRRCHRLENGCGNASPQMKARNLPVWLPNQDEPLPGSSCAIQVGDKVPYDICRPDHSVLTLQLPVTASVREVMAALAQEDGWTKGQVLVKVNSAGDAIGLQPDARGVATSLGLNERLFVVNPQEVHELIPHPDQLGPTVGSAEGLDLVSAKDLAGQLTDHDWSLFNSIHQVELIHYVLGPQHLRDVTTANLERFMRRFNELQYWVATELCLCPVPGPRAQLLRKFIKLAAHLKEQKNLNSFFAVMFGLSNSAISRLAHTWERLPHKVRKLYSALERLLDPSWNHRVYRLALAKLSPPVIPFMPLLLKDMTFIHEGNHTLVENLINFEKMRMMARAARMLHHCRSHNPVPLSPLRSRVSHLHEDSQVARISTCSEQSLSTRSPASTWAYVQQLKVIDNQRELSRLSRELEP
# Summary of the method: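 Nucleotide exchange uses 100 nM EPAC1, 250 nM RAP1B-BODIPY-GDP and 50 uM GDP, with compounds in a concentration-titration series. After 5 min at room temperature, fluorescence (480 nm ex/540 nm em) is read every 5 min for 30 min. Data are normalized to control ATA and DMSO.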
# [2] = target: Rap guanine nucleotide exchange factor 3 (Homo sapiens) (UniProt O95398); assay: Confirmatory qHTS for agonist of cAMP-regulated guanine nucleotide exchange factor 3 (EPAC1) (AID 1645881); further: nearly all actives have a fitted effect of over 75% in size; further: potency means the concentration at half of the fitted maximal effect;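 on activation: EPAC1 catalysed release of BODIPY-GDP from Rap1B seen as fluorescence loss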
# [3] = target: Rap guanine nucleotide exchange factor 3 (Homo sapiens) (UniProt O95398); assay: Counterscreen qHTS for antagonist of cAMP-regulated guanine nucleotide exchange factor 3 (EPAC1) (AID 1645888);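 further: fluorescence loss as bound BODIPY-GDP is released from Rap1B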
# Summary of the method: (§1)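 Rap1B-BODIPY-GDP 250 nM + GDP 50 uM; cpds 7-pt, final 9.74 nM–152 uM (activator mode) or from 7.32 nM upwards (inhibitor mode); RT; FI 480/540 nm at 5 and 30 min, then ± cAMP, reread.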
# [4] = target: Rap guanine nucleotide exchange factor 3 (Homo sapiens) (UniProt O95398); assay: Counterscreen qHTS for agonist of cAMP-regulated guanine nucleotide exchange factor 3 (EPAC1) (AID 1645889); further: nearly all actives have a fitted effect of over 40% in size; further: potency means the concentration at half of the fitted maximal effect
# Summary of the method: as §1
# [5] = qHTS for Inhibitors of the vitamin D receptor (VDR): Hit Validation using a Texas Red Assay (AID 602201)
# Summary of the method: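 After a 2-hour room-temperature incubation, polarization of Texas-Red emission was read (Ex 595 nm/Em 615 nm). Final mix contained 7 nM Texas Red, 1.5 uM VDR-LBD and LG19078.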
# [6] = target: Cytochrome P450 1A2 (Homo sapiens) (UniProt P05177); assay: p450-cyp1a2 (AID 410; calls by dose curve; further: potency means the concentration at half of the fitted maximal effect)
# Cytochrome P450 1A2 (Homo sapiens), sequence (P05177 whole entry, looked up): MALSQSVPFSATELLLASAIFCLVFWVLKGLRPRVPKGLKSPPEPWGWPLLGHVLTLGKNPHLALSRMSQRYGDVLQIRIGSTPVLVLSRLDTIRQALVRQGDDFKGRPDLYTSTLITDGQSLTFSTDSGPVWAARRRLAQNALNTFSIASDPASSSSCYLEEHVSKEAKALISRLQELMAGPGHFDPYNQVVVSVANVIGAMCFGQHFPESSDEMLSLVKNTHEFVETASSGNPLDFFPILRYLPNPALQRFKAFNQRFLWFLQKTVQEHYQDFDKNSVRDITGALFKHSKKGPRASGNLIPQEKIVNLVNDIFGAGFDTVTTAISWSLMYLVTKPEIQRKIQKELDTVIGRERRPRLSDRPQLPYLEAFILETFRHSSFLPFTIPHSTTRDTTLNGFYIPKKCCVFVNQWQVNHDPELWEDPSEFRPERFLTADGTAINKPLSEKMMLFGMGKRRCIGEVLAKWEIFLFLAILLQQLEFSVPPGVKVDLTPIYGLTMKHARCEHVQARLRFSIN
# Summary of the method: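 20nM CYP1A2 with 100uM Luciferin-ME (at Km) in 100mM KPO4; compound preincubated 10 min, NADPH regeneration added, 60 min at room temperature. Luciferin quantified by luminescence after detection reagent; normalized to 57 uM furafylline.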
# [7] = target: Glucocorticoid receptor (Homo sapiens) (UniProt P04150); assay: GR-GFP Redistribution (AID 450;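 active means compounds whose dose series gives a full or clear partial fitted curve of increased nuclear translocation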; further: potency means the concentration at half of the fitted maximal effect); conditions: U2OS GR-GFP nuclear translocation, laser cytometry, 2 h
# Glucocorticoid receptor (Homo sapiens), sequence (P04150 whole entry, looked up, the tested form may be a part): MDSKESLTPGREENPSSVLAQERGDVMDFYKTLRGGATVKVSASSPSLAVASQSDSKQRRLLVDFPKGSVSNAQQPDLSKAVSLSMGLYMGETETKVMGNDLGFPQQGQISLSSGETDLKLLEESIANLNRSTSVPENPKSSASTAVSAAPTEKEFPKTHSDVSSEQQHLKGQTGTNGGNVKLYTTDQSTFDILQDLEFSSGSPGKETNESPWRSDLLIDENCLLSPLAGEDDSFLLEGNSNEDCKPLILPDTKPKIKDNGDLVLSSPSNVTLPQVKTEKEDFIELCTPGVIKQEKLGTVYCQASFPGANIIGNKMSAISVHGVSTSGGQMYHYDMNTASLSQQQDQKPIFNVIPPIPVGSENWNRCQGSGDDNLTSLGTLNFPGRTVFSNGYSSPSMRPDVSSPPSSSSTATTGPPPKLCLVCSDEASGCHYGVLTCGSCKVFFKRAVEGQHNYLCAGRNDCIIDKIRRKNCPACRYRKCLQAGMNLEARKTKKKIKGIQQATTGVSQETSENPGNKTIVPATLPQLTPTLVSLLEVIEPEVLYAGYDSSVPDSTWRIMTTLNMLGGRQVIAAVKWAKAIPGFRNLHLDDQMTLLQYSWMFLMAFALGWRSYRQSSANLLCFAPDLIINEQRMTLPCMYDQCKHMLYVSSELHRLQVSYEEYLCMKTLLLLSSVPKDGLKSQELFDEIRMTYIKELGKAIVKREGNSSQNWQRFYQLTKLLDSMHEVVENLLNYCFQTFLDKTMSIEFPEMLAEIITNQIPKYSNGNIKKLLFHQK
# [8] = target: Glucocorticoid receptor (Homo sapiens) (UniProt P04150); assay: GR-EFC Redistribution (AID 451; calls by dose curve; further: potency means the concentration at half of the fitted maximal effect); conditions: CHO-K1 GR-EFC translocation, beta-gal luminescence, 2 h
# Summary of the method: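 Translocation of GR-ED fusion to nuclear EA restores b-gal, read by luminescence after 1 h room-temperature detection. Engineered CHO-K1 biosensor cells, 1,000/well, exposed 2 h at 37 C to titrations up to 46 uM final.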
# [9] = target: Mitogen-activated protein kinase 10 (Mus musculus) (UniProt Q61831); assay: JNK3 AlphaScreen Assay (AID 530; active means well fitted curve in either direction with a large enough effect, not every such curve was filed as active;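 further: kinase came from lysate of stimulated human HepG2 cells; potency means the concentration at half of the fitted maximal effect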)
# Summary of the method: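 Compound titrations were preincubated 15 minutes at room temperature with substrate, antibody and pre-activated JNK3-containing HepG2 lysate. Reactions were started with 10 uM ATP and stopped with EDTA-containing bead buffer for AlphaScreen detection.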
# [10] = target: Cytochrome P450 2C9 (Homo sapiens) (UniProt P11712); assay: qHTS Assay for Inhibitors and Substrates of Cytochrome P450 2C9 (AID 883); further: potency means the concentration at half of the fitted maximal effect; nearly all actives have a fitted effect of over 60% in size
# Cytochrome P450 2C9 (Homo sapiens), sequence (P11712 whole entry, looked up): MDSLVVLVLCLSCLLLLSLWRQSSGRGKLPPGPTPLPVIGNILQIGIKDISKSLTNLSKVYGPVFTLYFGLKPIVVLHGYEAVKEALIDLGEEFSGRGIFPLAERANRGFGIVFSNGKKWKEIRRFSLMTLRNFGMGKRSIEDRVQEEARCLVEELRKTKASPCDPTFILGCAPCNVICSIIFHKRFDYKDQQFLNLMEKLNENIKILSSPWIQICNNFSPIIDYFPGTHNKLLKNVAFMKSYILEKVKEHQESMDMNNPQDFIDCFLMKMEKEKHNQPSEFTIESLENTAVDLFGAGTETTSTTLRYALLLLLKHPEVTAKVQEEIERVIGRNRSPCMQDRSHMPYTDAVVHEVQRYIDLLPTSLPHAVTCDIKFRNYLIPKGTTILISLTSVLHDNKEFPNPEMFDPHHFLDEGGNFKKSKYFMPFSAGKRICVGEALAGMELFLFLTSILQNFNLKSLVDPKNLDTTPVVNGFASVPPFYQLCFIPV
# Summary of the method: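 Luminescent read-out of deoxyluciferin hydroxylation, normalized to 57uM sulphaphenazole (AC100). Reaction: 10nM enzyme, 100uM Luciferin-H (equal to KM), 25mM KPO4, 10 min compound preincubation, then 60 min with NADPH regeneration, both at 37C.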
# [11] = target: Cytochrome P450 3A4 (Homo sapiens) (UniProt P08684); assay: qHTS Assay for Inhibitors and Substrates of Cytochrome P450 3A4 (AID 884); further: potency means the concentration at half of the fitted maximal effect; nearly all actives have a fitted effect of over 50% in size
# Cytochrome P450 3A4 (Homo sapiens), sequence (P08684 whole entry, looked up): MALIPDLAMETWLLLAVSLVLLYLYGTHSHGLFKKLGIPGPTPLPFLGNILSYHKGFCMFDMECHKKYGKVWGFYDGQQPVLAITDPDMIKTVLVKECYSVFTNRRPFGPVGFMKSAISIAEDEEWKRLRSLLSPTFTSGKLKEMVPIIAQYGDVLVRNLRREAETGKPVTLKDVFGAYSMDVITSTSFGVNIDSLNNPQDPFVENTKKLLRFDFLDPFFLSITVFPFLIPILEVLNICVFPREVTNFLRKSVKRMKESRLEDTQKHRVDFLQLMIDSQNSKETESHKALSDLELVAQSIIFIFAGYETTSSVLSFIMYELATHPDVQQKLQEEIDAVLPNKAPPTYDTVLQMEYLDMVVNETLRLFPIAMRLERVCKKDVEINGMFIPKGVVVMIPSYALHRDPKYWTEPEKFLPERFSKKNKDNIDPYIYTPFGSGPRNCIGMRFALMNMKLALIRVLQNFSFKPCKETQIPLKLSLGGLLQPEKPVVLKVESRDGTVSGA
# Summary of the method: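 20 nM human CYP3A4 with 25 uM Luciferin-PPXE (at KM) in 200 mM KPO4, preincubated 10 min with compound; NADPH regeneration started a 60 min RT reaction. Luciferin detected by luminescence, normalized to 57 uM ketoconazole as full inhibition.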
# [12] = target: Cytochrome P450 3A4 (Homo sapiens) (UniProt P08684); assay: qHTS Assay for Activators of Cytochrome P450 3A4 (AID 885); further: nearly all actives have a fitted effect of over 65% in size
# Summary of the method: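 Signal was normalized against complete inhibition by 57 uM ketoconazole. The reaction used 20nM CYP3A4 with 25uM Luciferin-PPXE, 10-min compound preincubation and a 60-min NADPH-supported step at RT.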
# [13] = target: Cytochrome P450 2D6 (Homo sapiens) (UniProt P10635); assay: qHTS Assay for Inhibitors and Substrates of Cytochrome P450 2D6 (AID 891); further: potency means the concentration at half of the fitted maximal effect; nearly all actives have a fitted effect of over 60% in size
# Summary of the method: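 Human CYP2D6 (5 nM) with 30 uM Luciferin-ME EGE (at Km) in 100 mM KPO4, compound preincubated 10 min, then NADPH regeneration system for 60 min at room temperature. Luciferin read by luminescence; normalized to 1.43 uM quinidine.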
# [14] = target: DNA dC->dU-editing enzyme APOBEC-3G (Homo sapiens) (UniProt Q9HC16); assay: qHTS for inhibitors of Vif-A3G interactions: Validation (AID 588379)
# DNA dC->dU-editing enzyme APOBEC-3G (Homo sapiens), sequence (Q9HC16 whole entry, looked up): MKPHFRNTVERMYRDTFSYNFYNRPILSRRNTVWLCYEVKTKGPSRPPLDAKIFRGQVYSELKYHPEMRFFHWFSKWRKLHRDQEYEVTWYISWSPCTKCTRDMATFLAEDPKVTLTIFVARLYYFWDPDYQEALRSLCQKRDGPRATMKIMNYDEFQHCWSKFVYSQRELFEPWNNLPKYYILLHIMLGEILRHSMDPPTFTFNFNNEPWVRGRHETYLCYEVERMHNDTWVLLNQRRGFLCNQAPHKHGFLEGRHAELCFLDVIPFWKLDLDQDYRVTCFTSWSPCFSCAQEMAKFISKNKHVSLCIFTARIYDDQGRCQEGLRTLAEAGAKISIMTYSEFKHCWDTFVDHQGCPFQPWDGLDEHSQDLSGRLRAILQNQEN
# Summary of the method: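 HeLa cells stably expressing Vif and A3G-eYFP, 700 cells/well, incubated overnight at 37 deg C, then exposed to compound overnight at 37 deg C. Inhibition of Vif-mediated degradation read as increased yellow fluorescence (Ex 488/Em 500-530) by laser-scanning cytometry.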
# [15] = target: Rap guanine nucleotide exchange factor 4 (Homo sapiens) (UniProt Q8WZA2); assay: Confirmatory qHTS for agonist of cAMP-regulated guanine nucleotide exchange factor 4 (EPAC2) (AID 1645884);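 further: nucleotide exchange releases bodipy-GDP from Rap1 and this lowers its fluorescence; nearly all actives have a fitted effect of over 65% in size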; further: potency means the concentration at half of the fitted maximal effect
# Rap guanine nucleotide exchange factor 4 (Homo sapiens), sequence (Q8WZA2 whole entry, looked up): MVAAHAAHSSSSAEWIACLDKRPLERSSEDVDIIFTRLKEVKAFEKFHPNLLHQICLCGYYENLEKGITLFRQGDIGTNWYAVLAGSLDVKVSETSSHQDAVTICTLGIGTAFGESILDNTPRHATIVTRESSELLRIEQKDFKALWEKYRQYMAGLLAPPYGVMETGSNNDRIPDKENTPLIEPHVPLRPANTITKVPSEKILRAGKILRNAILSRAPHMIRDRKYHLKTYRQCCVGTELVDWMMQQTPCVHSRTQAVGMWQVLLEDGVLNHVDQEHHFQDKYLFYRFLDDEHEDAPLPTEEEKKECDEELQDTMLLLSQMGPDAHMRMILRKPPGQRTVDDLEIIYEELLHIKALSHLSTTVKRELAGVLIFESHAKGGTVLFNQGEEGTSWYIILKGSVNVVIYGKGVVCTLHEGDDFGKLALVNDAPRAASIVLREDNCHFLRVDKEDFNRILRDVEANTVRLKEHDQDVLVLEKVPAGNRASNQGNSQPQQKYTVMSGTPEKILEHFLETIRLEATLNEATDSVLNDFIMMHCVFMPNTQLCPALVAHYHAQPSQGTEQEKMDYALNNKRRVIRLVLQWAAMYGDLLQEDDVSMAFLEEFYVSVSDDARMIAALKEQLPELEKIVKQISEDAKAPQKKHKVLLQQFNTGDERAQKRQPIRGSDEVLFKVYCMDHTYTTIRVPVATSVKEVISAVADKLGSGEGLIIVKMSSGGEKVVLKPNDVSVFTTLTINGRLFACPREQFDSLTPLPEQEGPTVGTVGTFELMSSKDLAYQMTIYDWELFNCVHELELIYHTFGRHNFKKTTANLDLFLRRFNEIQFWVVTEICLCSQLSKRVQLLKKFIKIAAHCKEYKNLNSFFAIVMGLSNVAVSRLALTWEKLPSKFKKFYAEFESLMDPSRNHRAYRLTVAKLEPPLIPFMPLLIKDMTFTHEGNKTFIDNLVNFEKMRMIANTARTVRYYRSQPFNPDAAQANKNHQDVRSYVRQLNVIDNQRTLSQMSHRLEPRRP
# [16] = target: Rap guanine nucleotide exchange factor 4 (Homo sapiens) (UniProt Q8WZA2); assay: Confirmatory qHTS for antagonist of cAMP-regulated guanine nucleotide exchange factor 4 (EPAC2) (AID 1645885); further: nearly all actives have a fitted effect of over 25% in size; further: potency means the concentration at half of the fitted maximal effect
smiles,measurement,setting,value
COC(=O)c1cn(C(=O)c2ccc(C)cc2C)c2ccccc12,Potency,[1],inactive
same,Potency,[2],inactive
same,Potency,[3],inactive
same,Potency,[4],inactive
C=C1SC(Nc2c(C)cc(C)cc2C)=NC12CCCCC2,Potency,[1],inactive
same,Potency,[2],inactive
same,Potency,[3],inactive
same,Potency,[4],inactive
Cc1ccc2cccc(Oc3nnnn3-c3ccccc3)c2n1,Potency,[1],inactive
same,Potency,[2],inactive
same,Potency,[3],inactive
same,Potency,[4],inactive
COc1ccc(S(=O)(=O)N2CCCC2)c(Cl)c1Cl,Potency,[1],inactive
same,Potency,[2],inactive
same,"activity change, negative = inhibition",[3],12.2% [at 30.8 µM]
same,activation,[4],0.265% [at 30.8 µM]
C=CCSc1nc2ccccc2c(=O)n1Cc1ccccc1,Potency,[1],inactive
same,Potency,[2],inactive
same,"activity change, negative = inhibition",[3],17.3% [at 30.8 µM]
same,activation,[4],7.4% [at 30.8 µM]
Cc1ccc(S(=O)(=O)N2[C@@H](c3ccc(C(C)(C)C)cc3)C(C(=O)O)=CC[C@H]2c2cccc(Cl)c2)cc1,Potency,[1],47.8 µM (active)
same,Potency,[2],inactive
same,Potency,[4],inactive
COc1ccc(S(=O)(=O)N2CCCC2)c2ccccc12,Potency,[1],inactive
same,Potency,[2],inactive
same,"activity change, negative = inhibition",[3],-10.4% [at 30.8 µM]
same,activation,[4],9.58% [at 30.8 µM]
O=C(O)c1cc(Nc2cc(Cl)c3nonc3c2[N+](=O)[O-])ccc1O,Potency,[5],inactive
same,Potency,[1],9.53 µM (active)
same,Potency,[2],inactive
same,Potency,[4],inactive
CCC(=O)OC1CC(C)N(C(=O)c2ccccc2)c2ccc(C)cc21 (stereo not given),Potency,[1],inactive
same,Potency,[2],inactive
same,Potency,[3],inactive
same,Potency,[4],inactive
COC(=O)c1ccc2nc(-c3ccc(F)cc3)c(Cc3cccc(F)c3)n2c1,Potency,[1],inactive
same,Potency,[2],inactive
same,Potency,[3],inactive
same,Potency,[4],inactive
O=C(O)c1cnn(-c2nc(-c3ccc(Cl)c(Cl)c3)cs2)c1C(F)(F)F,Potency,[1],75.7 µM (active)
same,Potency,[2],inactive
same,Potency,[3],inactive
same,Potency,[4],inactive
O=C1OC(c2ccccc2)(c2cc(Br)c(O)c(Br)c2)c2ccccc21 (stereo not given),Potency,[1],84.9 µM (active)
same,Potency,[2],inactive
same,Potency,[4],inactive
Cc1cc(C)c2c(c1)OC(=O)CC2c1ccccc1C (stereo not given),Potency,[1],inactive
same,Potency,[2],inactive
same,Potency,[3],inactive
same,Potency,[4],inactive
O=C(O)Cc1ccc(NC(=O)C(c2ccccc2)c2ccccc2)cc1,Potency,[1],inactive
same,Potency,[2],inactive
same,"activity change, negative = inhibition",[3],-6.7% [at 30.8 µM]
same,activation,[4],5.55% [at 30.8 µM]
COC(=O)c1ccc2nc(-c3ccc(F)cc3)c(Cc3ccccc3)n2c1,Potency,[1],inactive
same,Potency,[2],inactive
same,activation,[4],19.8% [at 30.8 µM]
COc1cc2cc3c4c(cc(OC)c(OC)c4c2cc1OC)CCN3C,Potency,[6],0.0794 µM (active)
same,Potency,[7],> 46 µM
same,Potency,[8],> 46 µM
same,Potency,[9],0.158 µM (active)
same,Potency,[10],0.794 µM (active)
same,Potency,[11],3.98 µM (active)
same,outcome,[12],inactive
same,Potency,[13],3.98 µM (active)
same,outcome,[14],inactive
same,Potency,[1],inactive
same,Potency,[2],inactive
COC(=O)c1ccc2nc(-c3ccc(Cl)cc3)c(CC3CCCCC3)n2c1,Potency,[1],inactive
same,Potency,[2],inactive
same,Potency,[3],inactive
same,Potency,[4],inactive
Cc1cccc2c1NC(=O)C2(O)N1CCCC(C)C1 (stereo not given),Potency,[1],inactive
same,Potency,[2],inactive
same,Potency,[3],inactive
same,Potency,[4],inactive
COc1cc(C)c(S(=O)(=O)N2CCCC2)cc1C(C)C,Potency,[1],inactive
same,Potency,[2],inactive
same,activation,[4],14.6% [at 30.8 µM]
Cc1cc2nc3c(=O)n(C)c(=O)n(C)c3nc2cc1N=CN(C)C,Potency,[1],inactive
same,Potency,[2],50.1 µM (active)
same,Potency,[4],44.7 µM (active)
O=C(c1noc2c1CCc1ccccc1-2)N1CCCc2ccccc21,Potency,[1],inactive
same,Potency,[2],inactive
same,Potency,[3],inactive
same,Potency,[4],inactive
CCOc1cc(C)c(S(=O)(=O)N2CCCCC2)cc1C,Potency,[1],inactive
same,Potency,[2],inactive
same,Potency,[3],inactive
same,Potency,[4],inactive
Cc1cccc(C(C)C)c1-n1nnnc1-c1ccccc1,Potency,[1],inactive
same,activation,[15],"6.22% [at 17.1 µM, percent relative to cAMP agonist control]"
same,Potency,[16],3.01 µM (active)
same,"activity change, negative = inhibition",[3],-11.8% [at 30.8 µM]
Cn1c(=O)c(C#N)c(-c2ccc(F)cc2)c2cc(C(=O)c3cc(Cl)cc(Cl)c3O)cnc21,Potency,[1],inactive
same,Potency,[15],inactive
Cc1ccc(NC(=O)c2sc3nc(-c4cc5ccccc5oc4=O)[nH]c(=O)c3c2C)c(C)c1,Potency,[1],inactive
same,Potency,[15],inactive
same,Potency,[16],inactive
same,Potency,[3],inactive
COc1ccc(OC)c(/C=C/c2nc3ccccc3nc2C)c1,Potency,[1],inactive
same,Potency,[15],79.3 µM (active)
same,Potency,[16],inactive
O=C(NN=Cc1c(O)ccc2ccccc12)c1ccncc1,Potency,[1],inactive
same,activation,[15],"6.24% [at 17.1 µM, percent relative to cAMP agonist control]"
same,Potency,[16],inactive
same,"activity change, negative = inhibition",[3],4.58% [at 30.8 µM]
Cc1ccc2cccc(OC(=O)c3c(F)cccc3Cl)c2n1,Potency,[1],inactive
same,Potency,[15],inactive
same,Potency,[16],inactive
same,Potency,[3],inactive
COc1ccc(OC)c(/C=C/c2nc3ccccc3[nH]c2=O)c1,Potency,[1],inactive
same,Potency,[15],100 µM (active)
same,Potency,[16],75.7 µM (active)
same,Potency,[3],inactive
CCOc1ccc2c(ccc(/C=C/c3cc(C)c4cccnc4c3O)[n+]2C)c1,Potency,[1],60.1 µM (active)
same,Potency,[15],70.8 µM (active)
same,Potency,[16],42.6 µM (active)
COc1ccc(C(=O)/C=C/c2ccc(N(C)C)cc2)c(OC)c1,Potency,[1],inactive
same,Potency,[15],inactive
same,Potency,[16],inactive
CC(NC(=O)/C(C#N)=C/c1ccc(N2CCOCC2)cc1)c1ccccc1 (stereo not given),Potency,[1],inactive
same,Potency,[15],112 µM (active)
same,Potency,[16],inactive
same,Potency,[3],inactive
